How the values were obtained:
Conditions in all cases: concentration: 1 μM, replicates: in singlicate; n = 1
IKK-alpha = tested on: T1, IKK-alpha
T1 construct: gene CHUK

IKK-beta = tested on: T2, IKK-beta
T2 construct: gene IKBKB

IKK-epsilon = tested on: T3, IKK-epsilon
T3 construct: gene IKBKE

INSRR = tested on: INSRR
INSR = tested on: INSR
IRAK1 = tested on: IRAK1
IRAK3 = tested on: IRAK3
IRAK4 = tested on: IRAK4
ITK = tested on: ITK
[1] = tested on: JAK1(JH1domain-catalytic)
[2] = tested on: JAK1(JH2domain-pseudokinase)
[3] = tested on: JAK2(JH1domain-catalytic)
[4] = tested on: JAK3(JH1domain-catalytic)
JNK1 = tested on: T4, JNK1
T4 construct: gene MAPK8

JNK2 = tested on: T5, JNK2
T5 construct: gene MAPK9

JNK3 = tested on: T6, JNK3
T6 construct: gene MAPK10

KIT-autoinhibited = tested on: KIT-autoinhibited
KIT = tested on: KIT
LATS1 = tested on: LATS1
LATS2 = tested on: LATS2
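Further: KINOMEscan kinase panel screen.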

Structure (SMILES) | %Inh (IKK-alpha) [%] | %Inh (IKK-beta) [%] | %Inh (IKK-epsilon) [%] | %Inh (INSRR) [%] | %Inh (INSR) [%] | %Inh (IRAK1) [%] | %Inh (IRAK3) [%] | %Inh (IRAK4) [%] | %Inh (ITK) [%] | %Inh [1] [%] | %Inh [2] [%] | %Inh [3] [%] | %Inh [4] [%] | %Inh (JNK1) [%] | %Inh (JNK2) [%] | %Inh (JNK3) [%] | %Inh (KIT-autoinhibited) [%] | %Inh (KIT) [%] | %Inh (LATS1) [%] | %Inh (LATS2) [%]
COc1cc(Nc2nccc(-c3c(-c4cccc(NC(=O)c5c(F)cccc5F)c4)nn4ccccc34)n2)cc(OC)c1OC [GSK323521] | 0 | 25 | 65 | 13 | 13 | 10 | 22 | 0 | 13 | 5 | 0 | 11 | 0 | 12 | 15 | 3 | 23 | 100 | 0 | 11
FC(F)(F)c1ccc(/C=C/c2cncnc2Nc2ccc3[nH]c(Cc4ccccc4)nc3c2)cc1 [GW709199] | 0 | 0 | 0 | 0 | 0 | 2 | 3 | 0 | 6 | 10 | 2 | 65 | 0 | 0 | 0 | 0 | 0 | 0 | 19 | 0
c1ccc(-c2n[nH]cc2Nc2ccnc3ccccc23)nc1 [GW694077] | 92.1 | 81 | 0 | 0 | 0 | 85 | 90.9 | 47 | 14 | 0 | 33 | 94.2 | 88 | 92.6 | 60 | 90 | 0 | 33 | 0 | 0
COc1cc(Nc2nccc(N3CCC(NC(=O)Nc4cccc(C(C)=O)c4)C3)n2)cc(OC)c1OC (stereo not shown) [GSK1379753] | 0 | 10 | 20 | 0 | 1 | 77 | 86 | 40 | 34 | 0 | 11 | 91.4 | 0 | 41 | 29 | 49 | 0 | 86 | 0 | 0
COc1ccc(CNC(=O)NC2CCN(c3ccnc(Nc4ccc(F)cc4)n3)CC2)cc1 [GSK1379788] | 1 | 0 | 11 | 0 | 0 | 17 | 24 | 0 | 0 | 11 | 0 | 9 | 0 | 11 | 5 | 0 | 0 | 19 | 7 | 8
CSc1cccc2c(-c3ccncn3)c(-c3ccc(F)cc3)nn12 [GW514786] | 0 | 0 | 5 | 3 | 10 | 10 | 24 | 0 | 10 | 1 | 9 | 9 | 0 | 24 | 71 | 75 | 0 | 0 | 0 | 16
Cc1ccc(C(=O)Nc2ccc(Nc3ccnc4cc(-c5nccs5)ccc34)cc2O)cc1.Cl [GW494702] | 20 | 7 | 0 | 1 | 100 | 22 | 2 | 5 | 0 | 0 | 0 | 25 | 0 | 18 | 3 | 9 | 0 | 73 | 0 | 0
CC(=O)Nc1nc2cnc(Nc3cc(NC(=O)c4cccc(C5(C#N)CC5)c4Cl)ccc3C)nc2s1 | 7 | 6 | 0 | 0 | 0 | 10 | 24 | 21 | 0 | 17 | 9 | 0 | 0 | 0 | 0 | 0 | 0 | 99.8 | 26 | 0
COc1cc(Nc2nccc(-c3c(-c4cccc(NC(=O)c5c(F)cccc5F)c4)nn4ncccc34)n2)cc(OC)c1OC [GSK327238] | 0 | 0 | 23 | 93 | 64 | 0 | 74 | 0 | 5 | 17 | 0 | 6 | 59 | 39 | 71 | 23 | 31 | 100 | 44 | 28
CC(C)c1nc(-c2cccc(NS(=O)(=O)c3c(F)cccc3F)c2F)c(-c2ccnc(Nc3ccc(N4CCOCC4)nc3)n2)s1 [GSK2008607] | 0 | 4 | 85 | 4 | 4 | 17 | 16 | 10 | 97.4 | 1 | 0 | 91.2 | 99.6 | 3 | 40 | 15 | 0 | 99.9 | 0 | 11
Nc1n[nH]c2cnc(-c3ccccc3)cc12 [SB-642124] | 55 | 64 | 13 | 100 | 0 | 49 | 3 | 32 | 13 | 37 | 0 | 75 | 91 | 13 | 0 | 6 | 12 | 0 | 0 | 2
Cl.c1ccc(-c2ccc3c(Nc4ccc5[nH]ncc5c4)ccnc3c2)nc1 [GW440137] | 10 | 15 | 17 | 0 | 15 | 18 | 26 | 12 | 7 | 26 | 0 | 36 | 0 | 9 | 27 | 15 | 0 | 94.4 | 0 | 3
O=C(Nc1cccc(-c2nn3ccccc3c2-c2ccnc(Nc3cccc(C(F)(F)F)c3)n2)c1)c1c(F)cccc1F [GSK292658] | 0 | 3 | 1 | 12 | 16 | 0 | 0 | 12 | 6 | 0 | 0 | 26 | 0 | 3 | 0 | 0 | 0 | 94.6 | 0 | 6
Cl.Cl.NCC(C(=O)Nc1cc(Br)c(-c2ccnc3[nH]ccc23)s1)c1ccccc1 (stereo not shown) [GSK1269851] | 44 | 34 | 0 | 0 | 0 | 81 | 34 | 26 | 12 | 2 | 0 | 78 | 100 | 15 | 7 | 0 | 2 | 12 | 62 | 80
Cn1cc(-c2ccc3c(c2)CCN3C(=O)Cc2cccc(F)c2)c2c(N)ncnc21 [GSK2603358] | 15 | 43 | 76 | 0 | 0 | 41 | 0 | 22 | 11 | 18 | 0 | 17 | 0 | 12 | 19 | 3 | 7 | 100 | 0 | 13
Cc1cccc(Nc2nc(N[C@H]3CCNC3)ncc2C(N)=O)c1.Cl [GSK2197149] | 35 | 12 | 13 | 0 | 16 | 21 | 1 | 76 | 21 | 0 | 88 | 58 | 3 | 67 | 29 | 34 | 0 | 94.9 | 0 | 0
COc1cccc(C(=O)Nc2cccc(Oc3ccc4nc(NC(=O)C5CC5)cn4n3)c2)c1 | 0 | 2 | 0 | 0 | 0 | 0 | 37 | 0 | 20 | 15 | 8 | 13 | 0 | 0 | 10 | 0 | 99.7 | 100 | 0 | 0

Source: PMC5540273 (PLoS ONE, 2017)
